39 compounds from the supplement of paper PMC4840960 can be followed below.

Molecules are shown by their SMILES. Structures can show the parent of a compound that is named as a salt. ± gives the standard deviation of the averaged measurements.

The first experiment relates to E18 rat cortical neuron-glia co-culture. In words: fiber score / MBP score (myelination specific beyond OL differentiation) (ratio); higher = more myelination-specific MBP alignment. The note with it: 1 µM; treatment time: 8 days (DIV5-DIV13). The method in brief:
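The measure is the ratio of fiber score to MBP score, where fiber score is continuous MBP fiber length per Olig2+ nucleus and MBP score is thresholded MBP area × intensity per Olig2+ nucleus. Primary E18 rat cortical co-cultures received library compounds at 1 or 5 µM in myelination medium from DIV5 to DIV13, then were fixed in 4 % paraformaldehyde and stained for MBP, Olig2 and DAPI before analysis of four 10X fields per well in duplicate wells.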
For the compound `COc1cc(C)c(/C=C/C(C)=C/C=C/C(C)=C/C(=O)O)c(C)c1C` [Acitretin], the “fiber score / MBP score” value was 1.04.

With `COc1cc2c(cc1OC)C(=O)C(CC1CCN(Cc3ccccc3)CC1)C2` (stereo not drawn) [Donepezil], the “fiber score / MBP score” value is 0.462.

Take `CCC1=C(C)CN(C(=O)NCCc2ccc(S(=O)(=O)NC(=O)N[C@H]3CC[C@H](C)CC3)cc2)C1=O` [Glimepiride]: the “fiber score / MBP score” value worked out at 1.06.

Turning to `CN(C)CCC=C1c2ccccc2COc2ccccc21` [Doxepin], the “fiber score / MBP score” value is 0.859 ± 0.061.

On to `N=C(N)NC(=O)c1nc(Cl)c(N)nc1N` [Amiloride], for which the “fiber score / MBP score” value turned out to be 0.887.

For `CC(=O)NS(=O)(=O)c1ccc(N)cc1` [Sulfacetamide], the “fiber score / MBP score” value turned out to be 0.746.

Take `Cn1nnc2c(C(N)=O)ncn2c1=O` [Temozolomide]: the “fiber score / MBP score” value came to 0.532.

Take `O=C(O)/C=C/c1ccc(Cn2ccnc2)cc1` [Ozagrel]: the “fiber score / MBP score” value was 0.768.

`CC(COc1ccccc1)N(CCCl)Cc1ccccc1` (stereo not drawn) [Phenoxybenzamine]: the “fiber score / MBP score” value was 0.774.

Turning to `CCn1cc(C(=O)O)c(=O)c2ccc(C)nc21` [Nalidixic Acid], the “fiber score / MBP score” value came out at 0.966.

For the compound `COC(=O)C1=C(C)NC(C)=C(C(=O)OC2CCCN(Cc3ccccc3)C2)C1c1cccc([N+](=O)[O-])c1` (stereo not drawn) [Benidipine], the “fiber score / MBP score” value was found to be 0.524.

For the compound `CN(C)CCc1c[nH]c2ccc(C[C@H]3COC(=O)N3)cc12` [Zolmitriptan], the “fiber score / MBP score” value was 0.791.

With `O=c1c(O[C@@H]2O[C@H](CO)[C@@H](O)[C@H](O)[C@H]2O)c(-c2ccc(O)c(O)c2)oc2cc(O)cc(O)c12` [Isoquercitrin], the “fiber score / MBP score” value stood at 1.09.

Consider `CO[C@@]1(NC(=O)Cc2cccs2)C(=O)N2C(C(=O)O)=C(COC(N)=O)CS[C@@H]21` [Cefoxitin], for which the “fiber score / MBP score” value worked out at 0.901.

In the case of `CO[C@H]1/C=C/O[C@@]2(C)Oc3c(C)c(O)c4c(O)c(c5c(nc6cc(C)ccn65)c4c3C2=O)NC(=O)/C(C)=C\C=C\[C@H](C)[C@H](O)[C@@H](C)[C@@H](O)[C@@H](C)[C@H](OC(C)=O)[C@@H]1C` [Rifaximin], the “fiber score / MBP score” value stood at 0.779.

For the compound `CN(C)CCCSc1ccccc1NC(=O)/C=C/c1ccccc1` [Cinanserin], the “fiber score / MBP score” value stood at 0.858.

With `O=C(O[C@H]1[C@H](Oc2ccccc2COC(=O)C2(O)C=CCCC2=O)O[C@H](CO)[C@@H](O)[C@@H]1O)c1ccccc1` (stereo partly drawn) [Tremulacin], the “fiber score / MBP score” value was determined as 0.746.

Take `C[C@H](N[C@@H](CCc1ccccc1)C(=O)O)C(=O)N1CCC[C@H]1C(=O)O` [Enalaprilat]: the “fiber score / MBP score” value amounted to 0.936.

For the compound `O=C1CN2Cc3c(ccc(Cl)c3Cl)N=C2N1` [Anagrelide hydrochloride], the “fiber score / MBP score” value amounted to 0.9.

For `CN1C(=O)CC[C@H]1c1cccnc1` [Cotinine], the “fiber score / MBP score” value is 0.604.

On to `CN1CCN(C2=Nc3ccccc3Oc3ccc(Cl)cc32)CC1` [Loxapine], for which the “fiber score / MBP score” value came out at 0.561.

On to `CN1CCC(=C2c3ccccc3CCc3sccc32)CC1` [Pizotyline], for which the “fiber score / MBP score” value worked out at 0.579.

Take `C[n+]1ccccc1C=NO` [Pralidoxime]: the “fiber score / MBP score” value is 0.884.

Regarding `NS(=O)(=O)c1cc(C(=O)O)c(NCc2ccco2)cc1Cl` [Furosemide], the “fiber score / MBP score” value was 0.894.

Turning to `C[C@H]1C[C@H]2[C@@H]3CCC4=CC(=O)C=C[C@]4(C)[C@@]3(F)[C@@H](O)C[C@]2(C)[C@@]1(O)C(=O)CCl` [Clobetasol], the “fiber score / MBP score” value worked out at 0.961.

`CC(=O)OCC[N+](C)(C)C` [Acetylcholine]: the “fiber score / MBP score” value is 0.236.

In the case of `C[C@@H]1C[C@H]2[C@@H]3CCC4=CC(=O)C=C[C@]4(C)[C@@]3(F)[C@@H](O)C[C@]2(C)[C@H]1C(=O)CO` [Desoximetasone], the “fiber score / MBP score” value turned out to be 0.95.

As for `CCN1CCCC1CNC(=O)c1cc(S(N)(=O)=O)ccc1OC` (stereo not drawn) [Sulpiride], the “fiber score / MBP score” value stood at 0.858.

`Clc1ccc2c(c1)C(N1CCNCC1)=Nc1ccccc1O2` [Amoxapine]: the “fiber score / MBP score” value came to 1.09.

On to `CC(=O)CC(c1ccccc1)c1c(O)c2ccccc2oc1=O` (stereo not drawn) [Warfarin], for which the “fiber score / MBP score” value was determined as 0.617.

Take `CN[C@@H]1[C@H](O)[C@H](NC)[C@H]2O[C@@]3(O)C(=O)C[C@@H](C)O[C@H]3O[C@@H]2[C@H]1O` [Spectinomycin]: the “fiber score / MBP score” value turned out to be 0.923.

For `O=C(c1ccc(F)cc1)C1CCN(CCn2c(=S)[nH]c3ccccc3c2=O)CC1` [Altanserin], the “fiber score / MBP score” value is 0.994.

`CCc1nc(N)nc(N)c1-c1ccc(Cl)cc1` [Pyrimethamine]: the “fiber score / MBP score” value was 1.86.

Consider `CN/C(=N\CCSCc1nc[nH]c1C)NC#N` [Cimetidine], for which the “fiber score / MBP score” value was found to be 0.731.

With `CCCCNC(=O)NS(=O)(=O)c1ccc(C)cc1` [Tolbutamide], the “fiber score / MBP score” value is 0.923.

In the case of `CN1CCC[C@H]1c1cccnc1` [Nicotine], the “fiber score / MBP score” value was found to be 0.761.

Regarding `NC(=O)OCC(COC(N)=O)c1ccccc1` [Felbamate], the “fiber score / MBP score” value was 0.591.

`NS(=O)(=O)c1cc2c(cc1C(F)(F)F)NCNS2(=O)=O` [Hydroflumethiazide]: the “fiber score / MBP score” value came out at 0.948.

In the case of `Nc1nc2ccc(Cl)cc2c2nc(-c3ccco3)nn12`, the “fiber score / MBP score” value came to 0.556.

The experiment is the same for the next values; noted with them: 5 µM; treatment time: 8 days (DIV5-DIV13).
For `COc1cc(C)c(/C=C/C(C)=C/C=C/C(C)=C/C(=O)O)c(C)c1C` [Acitretin], the “fiber score / MBP score” value came out at 1.45.

With `COc1cc2c(cc1OC)C(=O)C(CC1CCN(Cc3ccccc3)CC1)C2` (stereo not drawn) [Donepezil], the “fiber score / MBP score” value is 0.277.

For the compound `CCC1=C(C)CN(C(=O)NCCc2ccc(S(=O)(=O)NC(=O)N[C@H]3CC[C@H](C)CC3)cc2)C1=O` [Glimepiride], the “fiber score / MBP score” value is 0.96.

Take `CN(C)CCC=C1c2ccccc2COc2ccccc21` [Doxepin]: the “fiber score / MBP score” value is 0.732 ± 0.042.

In the case of `N=C(N)NC(=O)c1nc(Cl)c(N)nc1N` [Amiloride], the “fiber score / MBP score” value was determined as 0.827.

As for `CC(=O)NS(=O)(=O)c1ccc(N)cc1` [Sulfacetamide], the “fiber score / MBP score” value was found to be 1.2.

As for `Cn1nnc2c(C(N)=O)ncn2c1=O` [Temozolomide], the “fiber score / MBP score” value was 0.773.

Take `O=C(O)/C=C/c1ccc(Cn2ccnc2)cc1` [Ozagrel]: the “fiber score / MBP score” value was 1.11.

For `CC(COc1ccccc1)N(CCCl)Cc1ccccc1` (stereo not drawn) [Phenoxybenzamine], the “fiber score / MBP score” value came out at 0.918.

For `CCn1cc(C(=O)O)c(=O)c2ccc(C)nc21` [Nalidixic Acid], the “fiber score / MBP score” value came out at 0.797.

In the case of `COC(=O)C1=C(C)NC(C)=C(C(=O)OC2CCCN(Cc3ccccc3)C2)C1c1cccc([N+](=O)[O-])c1` (stereo not drawn) [Benidipine], the “fiber score / MBP score” value was 0.892.

With `CN(C)CCc1c[nH]c2ccc(C[C@H]3COC(=O)N3)cc12` [Zolmitriptan], the “fiber score / MBP score” value came out at 0.785.

`O=c1c(O[C@@H]2O[C@H](CO)[C@@H](O)[C@H](O)[C@H]2O)c(-c2ccc(O)c(O)c2)oc2cc(O)cc(O)c12` [Isoquercitrin]: the “fiber score / MBP score” value worked out at 0.826.

As for `CO[C@@]1(NC(=O)Cc2cccs2)C(=O)N2C(C(=O)O)=C(COC(N)=O)CS[C@@H]21` [Cefoxitin], the “fiber score / MBP score” value came out at 0.686.

Consider `CO[C@H]1/C=C/O[C@@]2(C)Oc3c(C)c(O)c4c(O)c(c5c(nc6cc(C)ccn65)c4c3C2=O)NC(=O)/C(C)=C\C=C\[C@H](C)[C@H](O)[C@@H](C)[C@@H](O)[C@@H](C)[C@H](OC(C)=O)[C@@H]1C` [Rifaximin], for which the “fiber score / MBP score” value worked out at 0.73.

`CN(C)CCCSc1ccccc1NC(=O)/C=C/c1ccccc1` [Cinanserin]: the “fiber score / MBP score” value came to 0.995.

`O=C(O[C@H]1[C@H](Oc2ccccc2COC(=O)C2(O)C=CCCC2=O)O[C@H](CO)[C@@H](O)[C@@H]1O)c1ccccc1` (stereo partly drawn) [Tremulacin]: the “fiber score / MBP score” value came out at 2.76.

Consider `C[C@H](N[C@@H](CCc1ccccc1)C(=O)O)C(=O)N1CCC[C@H]1C(=O)O` [Enalaprilat], for which the “fiber score / MBP score” value is 0.731.

As to `O=C1CN2Cc3c(ccc(Cl)c3Cl)N=C2N1` [Anagrelide hydrochloride], the “fiber score / MBP score” value is 0.706.

For the compound `CN1C(=O)CC[C@H]1c1cccnc1` [Cotinine], the “fiber score / MBP score” value stood at 0.723.

In the case of `CN1CCN(C2=Nc3ccccc3Oc3ccc(Cl)cc32)CC1` [Loxapine], the “fiber score / MBP score” value was found to be 0.903.

For the compound `CN1CCC(=C2c3ccccc3CCc3sccc32)CC1` [Pizotyline], the “fiber score / MBP score” value was found to be 0.636.

`C[n+]1ccccc1C=NO` [Pralidoxime]: the “fiber score / MBP score” value is 1.12.

As to `NS(=O)(=O)c1cc(C(=O)O)c(NCc2ccco2)cc1Cl` [Furosemide], the “fiber score / MBP score” value stood at 0.97.

In the case of `C[C@H]1C[C@H]2[C@@H]3CCC4=CC(=O)C=C[C@]4(C)[C@@]3(F)[C@@H](O)C[C@]2(C)[C@@]1(O)C(=O)CCl` [Clobetasol], the “fiber score / MBP score” value was determined as 0.686.

Turning to `CC(=O)OCC[N+](C)(C)C` [Acetylcholine], the “fiber score / MBP score” value was found to be 0.34.

Take `C[C@@H]1C[C@H]2[C@@H]3CCC4=CC(=O)C=C[C@]4(C)[C@@]3(F)[C@@H](O)C[C@]2(C)[C@H]1C(=O)CO` [Desoximetasone]: the “fiber score / MBP score” value came out at 0.758.

As for `CCN1CCCC1CNC(=O)c1cc(S(N)(=O)=O)ccc1OC` (stereo not drawn) [Sulpiride], the “fiber score / MBP score” value turned out to be 0.751.

For the compound `Clc1ccc2c(c1)C(N1CCNCC1)=Nc1ccccc1O2` [Amoxapine], the “fiber score / MBP score” value is 0.185.

Turning to `CC(=O)CC(c1ccccc1)c1c(O)c2ccccc2oc1=O` (stereo not drawn) [Warfarin], the “fiber score / MBP score” value worked out at 0.623.

Turning to `CN[C@@H]1[C@H](O)[C@H](NC)[C@H]2O[C@@]3(O)C(=O)C[C@@H](C)O[C@H]3O[C@@H]2[C@H]1O` [Spectinomycin], the “fiber score / MBP score” value was 1.03.

For `O=C(c1ccc(F)cc1)C1CCN(CCn2c(=S)[nH]c3ccccc3c2=O)CC1` [Altanserin], the “fiber score / MBP score” value is 0.605.

Take `CCc1nc(N)nc(N)c1-c1ccc(Cl)cc1` [Pyrimethamine]: the “fiber score / MBP score” value worked out at 2.19.

For the compound `CN/C(=N\CCSCc1nc[nH]c1C)NC#N` [Cimetidine], the “fiber score / MBP score” value was 0.823.

Consider `CCCCNC(=O)NS(=O)(=O)c1ccc(C)cc1` [Tolbutamide], for which the “fiber score / MBP score” value came out at 0.898.

As for `CN1CCC[C@H]1c1cccnc1` [Nicotine], the “fiber score / MBP score” value came to 1.06.

As for `NC(=O)OCC(COC(N)=O)c1ccccc1` [Felbamate], the “fiber score / MBP score” value stood at 0.769.

In the case of `NS(=O)(=O)c1cc2c(cc1C(F)(F)F)NCNS2(=O)=O` [Hydroflumethiazide], the “fiber score / MBP score” value worked out at 0.763.

As for `Nc1nc2ccc(Cl)cc2c2nc(-c3ccco3)nn12`, the “fiber score / MBP score” value came out at 0.773.
